Sampled rows, rich in hits. Any-hit rate of the full collection: about 6.5%.
Marburg entry inh – blocks Marburg virus binding to or entry into cells; hit rate 1.8% among 300,000; Marburg virus pseudotyped entry inhibition, cell reporter; AID 540276; Potency, µM (top dose mostly 37.8 µM), for the others: at the highest dose activity change, negative = inhibition, actives largely listed as inhibitors; calls by dose curve; tested in HEK293 cells; further: potency means the concentration at half of the fitted maximal effect
Lassa entry inh – blocks Lassa virus binding to or entry into cells; Lassa virus pseudotype entry inhibition, cell reporter; Potency, µM (highest dose often 37.9 µM), without a hit: top-dose activity change, negative = inhibition, actives largely listed as inhibitors; hit rate 1.2% among 300,000; calls by dose curve; tested in HEK293 cells; further: potency means the concentration at half of the fitted maximal effect; nearly all actives have a fitted effect of over 50% in size
Vaccinia mCherry – inhibitors of vaccinia virus infection (mCherry reporter signal); Potency, µM (series often up to 36.5 µM), inactives show top-dose activity change, negative = inhibition, usual class: inhibitors; hit rate 0.63% among 310,000; AID 720579; Vaccinia virus mCherry reporter infection, fluorescence; calls by dose curve; tested in A549 cells; further: potency means the concentration at half of the fitted maximal effect; nearly all actives have a fitted effect of over 35% in size
HCMV antiviral – human cytomegalovirus inhibition | hit rate 4.5% among 410,000 | activity change, negative = inhibition, % at 57.5 µM | AID 1259415 | HFF cells, HCMV-luciferase reporter, 72 h; active compounds read low; in the data active means activity change below about -60%; inconclusive means no clear call, values can overlap the other calls; inactive means above about -39%
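Compounds were evaluated in HFFs infected with an HCMV luciferase reporter virus (MOI 1 PFU/cell). Luciferase in lysates collected 72 h post infection served as the replication measure.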
FMDV antiviral – antivirals against foot and mouth disease virus; FMDV antiviral cell-based qHTS; Potency, µM (titrated, usually from 57.9 µM), without a hit: at the top dose activity change, negative = inhibition, most hits filed as inhibitors; hit rate 1.2% among 410,000; AID 1159524; calls by dose curve; tested in HEK293T cells; further: read-out not given here; potency means the concentration at half of the fitted maximal effect; nearly all actives have a fitted effect of over 45% in size
Vaccinia Venus – inhibitors of vaccinia virus (Venus reporter) | hit rate 0.46% among 330,000 | Vaccinia virus Venus reporter expression, fluorescence | Potency, µM (titrated, usually from 36.5 µM), without a hit: at the highest dose activity change, negative = inhibition, usual class: inhibitors; calls by dose curve; tested in A549 cells; further: potency means the concentration at half of the fitted maximal effect; nearly all actives have a fitted effect of over 30% in size
* = called active by the depositor; i = inactive; ? = inconclusive; · = no result shown; [ ] = remark or other dose. On the % scale 0 is the no-effect control and ±100 the full control effect.

SMILES	Marburg entry inh	Lassa entry inh	Vaccinia mCherry	HCMV antiviral	FMDV antiviral	Vaccinia Venus
COc1cc(=O)n2c(c1C(=O)N(C)Cc1nonc1C)CCN(C(=O)c1cc(C)cc(C)c1)CC2	·	·	-8.0%	·	15.1%	-16.0%
COc1ccc(CCNC(=O)C(=O)NCC(c2cccs2)S(=O)(=O)c2ccc(F)cc2)cc1 (stereo not given)	·	?	-17.8%	-29.8	39.8µM*	-8.4%
COc1ccc(CC(=O)Nc2c(C(=O)Nc3ccccc3F)oc3ccccc23)cc1	23.7%[46.1 µM]	7.2%[46.1 µM]	-0.4%	-33.0	-9.1%	-9.5%
CC(=O)OC1CCC2(C)C(=CCC3C2CCC2(C)C3CC3OC4(CCC(C)CN4)C(C)C32)C1 (stereo not given)	·	·	-10.8%	-23.5	-16.1%	-6.4%
O=C(NCCS(=O)(=O)N1CCN(c2ccccc2)CC1)C(c1ccccc1)c1ccccc1	·	?	-25.1%	58.8	-17.7%	-20.7%
O=C(Cn1c(=O)c2cccn2c2ccc(F)cc21)Nc1cccc(F)c1	·	0.6%[46.1 µM]	-2.6%	10.9	-13.6%	-4.8%
COC(=O)c1cc(C(=O)OC)n(Cc2ccc(F)cc2)c1C	-0.6%[46.1 µM]	19.6%[46.1 µM]	i	15.2	-17.9%	-10.6%
O=C(CN1CCN(C(c2ccccc2)c2ccccc2)CC1)N1N=CCC1c1ccccc1 (stereo not given)	8.91µM*	?	-0.7%	-4.6	-20.7%	-6.4%
CCn1cc(C(=O)NC(C)CCc2ccccc2)c(=O)c2cc(S(=O)(=O)N(C)C)ccc21 (stereo not given)	?	6.31µM*	i	-21.4	-14.0%	-20.0%
CCOc1ccc(NC(=O)CN(c2ccc(CC)cc2)S(=O)(=O)c2c(C)noc2C)cc1	·	-10.1%[46.1 µM]	-16.5%	-7.4	-26.3%	-15.6%
CC(C)C(CCNC1CCN(C)CC1)c1ccc(Cl)cc1 (stereo not given)	·	·	·	-98.9*	0.0%	·
CCOC(=O)c1ccc(NC(=O)C2=C(C)Nc3nc(SCc4ccc(Cl)cc4)nn3C2c2ccc(OC)cc2)cc1 (stereo not given)	0.1%[46.1 µM]	-14.4%[46.1 µM]	-3.6%	3.8	-12.3%	-8.1%
Cc1ccc(C(C)C)c(OCC(=O)Nc2ccc(-c3nc4ncccc4o3)cc2C)c1	-8.5%[46.1 µM]	2.7%[46.1 µM]	7.6%	2.8	-16.1%	4.5%
O=C(COC(=O)c1ccccc1O)NCc1ccccc1Cl	·	·	·	-64.7*	22.3%	·
CCCn1c(=O)c2sccc2n2c(CCCC(=O)Nc3ccccc3F)nnc12	·	25.6%[46.1 µM]	-4.2%	?	-6.6%	-6.4%
CCCc1ccc(OC(C)C(=O)Nc2sc3c(c2C(=O)OC)CCCCC3)cc1 (stereo not given)	-3.1%[46.1 µM]	-16.9%[46.1 µM]	-9.3%[7.34 µM]	-30.6	-14.6%	-10.4%[7.34 µM]
Cc1ccc(N(C)/N=C/c2ccc(Cl)cc2Cl)nn1	·	·	·	-67.5*	49.5%	·
C[C@H]1COc2cc(NCCO)ccc2S(=O)(=O)N1	·	·	·	2.0	·	·
COc1ccc(NC(=S)NNc2ccc([N+](=O)[O-])cc2S(=O)(=O)Nc2ccc(C)cc2C)cc1	?	?	-22.6%	-65.8*	-13.4%	-29.6%
Oc1ccccc1/C=N/Nc1cc(N2CCCC2)nc(N2CCCC2)n1	2.31µM*	?	?	-35.4	14.0%	?
CCOC(=O)Cc1csc(NC(=O)c2ccc(C)c(S(=O)(=O)N3CCOCC3)c2)n1	·	·	·	0.0	31.6µM*	·
COc1ccccc1-c1cc(C(F)(F)F)nc(S(=O)(=O)CCCC(=O)Nc2cccnc2Cl)n1	?	?	?	-90.1*	14.1µM*	?
O=C(NC1(C(F)(F)F)N=C(c2ccccc2)N(C2CCCCC2)C1=O)c1ccc(F)cc1 (stereo not given)	?	-10.2%[46.1 µM]	-0.4%	-29.9	0.0%	-8.2%
COC(=O)c1cccc(NS(=O)(=O)c2cccs2)c1C	-7.6%	3.0%	·	55.5	19.8%	·
CCOC(=O)CSC1=C(C#N)C(c2ccc3c(c2)OCO3)CC(=O)N1 (stereo not given)	15.8µM*	-29.5%	-30.4%	-12.6	-27.7%	?
CC#C[C@]1(O)CC[C@H]2[C@@H]3CCC4=CC(=O)CCC4=C3[C@H](c3ccc(N(C)C)cc3)C[C@@]21C	?	·	·	·	0.0%	·
CC(Oc1ccc(C(=O)c2ccccc2)cc1)C(=O)Nc1ccc(S(N)(=O)=O)cc1 (stereo not given)	?	-5.4%	-7.4%	-68.1*	0.0%	-19.4%
Cc1ccc(C(=O)NNc2ncnc3c2cnn3C)cc1	-2.0%[46.1 µM]	8.1%	-1.9%[7.34 µM]	7.7	16.2%	-2.9%[7.34 µM]
CCCn1c(CNc2ccc(Br)cc2)nc2ccccc21	·	·	11.2µM*	?	-17.6%	?
COC(=O)NC(CC(C)=O)c1ccccc1 (stereo not given)	10.8%	·	·	·	·	·
